In the supplement of paper PMC11219838:
A number with no mark means an inactive call.

Key:
[1] = tested on: Caenorhabditis elegans dauer (daf-2(e1370)); assay: proportion of mobile C. elegans dauer larvae relative to DMSO control (fraction of DMSO control); higher = more viable, less nematicidal, active = 0.63 or less; extreme values may be limits of the assay; conditions: 60 µM; 5 days; temperature: 20 °C
Outline: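 Compound was added by pinning to 60 µM final, giving 0.6% v/v DMSO, in 96-well plates containing about 20 C. elegans dauers per well in liquid NGM. These dauers came from synchronized larvae held on MYOB plates with E. coli OP50 for 48 h at 25 °C. Plates were sealed and shaken at 200 rpm at 20 °C for 5 days. Under a dissection microscope, the proportion of mobile worms was scored relative to DMSO wells, and two biological replicates were averaged.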

Ditylenchus dipsaci = assay: proportion of mobile D. dipsaci (mixed stage) relative to DMSO control (fraction of DMSO control); higher = more viable, less nematicidal, active = 0.86 or less; extreme values may be limits of the assay; conditions: 60 µM; 5 days; temperature: 20 °C
Outline: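 D. dipsaci were grown on pea plants in Gamborg B-5 agar and extracted through a filter funnel into water, and about 20 worms were added per 96-well well in distilled water. Compound was pinned to 60 µM final (0.6% v/v DMSO), and sealed plates were shaken at 200 rpm for 5 days at 20 °C. After 2 µL 1 M NaOH was added, mobile worms were scored microscopically. Mobility was expressed relative to DMSO controls and averaged over two biological replicates.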

SMILES	proportion of mobile C. elegans dauer larvae [1]	proportion of mobile D. dipsaci (Ditylenchus dipsaci)
Cc1cc(OCc2nc(-c3cccnc3)no2)c(C)cc1Br	1	1
Fc1ccc(OCc2nc(-c3ccc(Br)cc3)no2)cc1	1	1
Brc1ccc(-c2nnc(SCc3ccccc3)o2)cc1	1	1
CC(C)c1ccc(OCc2nc(-c3ccccn3)no2)cc1	1	1
O=C(CSc1nnc(-c2ccco2)o1)Nc1cccc2ccccc12	1	1
O=C(CSc1nnc(-c2ccc(Br)cc2)o1)OCc1ccccc1	1	1
